Data taken from publication PMC13494018.

B1: design_376_bf9d4634-8475-4fdb-a175-1db49a23bdcd_425_dldesign_0_cycle1_af2pred (protein)
chain: DEEDEKNLEKVKRIYERAKELAKEGLEAIKKGTSKTKALYGAAKLERAAEAAKAASGGKHKEEMKKIAEESKKLAKELEEASKTY
B2: design_623_6e2e8b1f-5d9a-4413-9869-27a184816b12_1942_dldesign_0_cycle1_af2pred (protein)
chain: AAAAATVAANAALAMAKKALEIAERAKKAGEEAPELAQSALQALDVAEALIAYATAISAAADAATKAKLAEAKKVVKEAREIAEKVIK
B3: design_623_6e2e8b1f-5d9a-4413-9869-27a184816b12_1571_dldesign_0_cycle1_af2pred (protein)
chain: GEEAKKLAEEGDKLAEQGKAATPQEGLALLLEAAKKYSEAARLYREAGNEEEAAKAEAKLQEVNAQLNAAAKAAIAA
B4: design_623_6e2e8b1f-5d9a-4413-9869-27a184816b12_2025_dldesign_0_cycle1_af2pred (protein)
chain: GEERLLAAINEGARAILEVTAPESDAQRNAVVHAFILGMVRGPEQGLADLAAAAAALSPEVAKAAVEEATKIIERYLA
B5: design_376_bf9d4634-8475-4fdb-a175-1db49a23bdcd_661_dldesign_0_cycle1_af2pred (protein)
chain: SENIKKLSDARNEAIKYLREAVKLAGEEIKEEAAKAIELIGDLEKIPEALEEIEKAIKLAEKVENAEEVKKLLKKAKESAEEALKLS
B6: design_376_bf9d4634-8475-4fdb-a175-1db49a23bdcd_538_dldesign_0_cycle1_af2pred (protein)
chain: EAAELAALKAAGKAMAAVVKAADPALGAKVAATVEAGAKGTPAEFKKALQDAIGAVLLENPEAGRAAAKAAKDTYKAAKAA
B7: design_623_6e2e8b1f-5d9a-4413-9869-27a184816b12_1669_dldesign_0_cycle1_af2pred (protein)
chain: SSALQTVKGYLALGKVAATAIRSGKVELGKELAEAAIKGALEAGKEHPEVAEEAEKAAEEIRKITEEALEEVEEA
B8: design_623_6e2e8b1f-5d9a-4413-9869-27a184816b12_2057_dldesign_0_cycle1_af2pred (protein)
chain: MEVIEKLKEYGQQAIDILTGLAKAQPAVKDVAEPAAQEVREATKKAVERGEKEGEEAAKKEYEKVHALANAALARVSKLAAA
B9: design_376_bf9d4634-8475-4fdb-a175-1db49a23bdcd_131_dldesign_0_cycle1_af2pred (protein)
chain: DLEEELKKLIEKALKGNLEEALKALDEAVKLVEEKLSKTTADTAKEIAKAGKENAKKAETEEEARKNIAKALKTIKRIALLDAE
B10: design_623_6e2e8b1f-5d9a-4413-9869-27a184816b12_2213_dldesign_0_cycle1_af2pred (protein)
chain: AVEELLAKAKEYAAKLKELADDLEAAKALATEKREDIGQVIMAAAIVAATESPEVAARAREVQRHAWSLQR
B11: design_623_6e2e8b1f-5d9a-4413-9869-27a184816b12_1663_dldesign_0_cycle1_af2pred (protein)
chain: GLEEFEKIVREAAEKVIENAGDPEKQREIVLEAAKKAEEAGYSATVGAGAINARVRAEGTPEAAAIAAEVYQELRDKERA
B12: design_376_bf9d4634-8475-4fdb-a175-1db49a23bdcd_737_dldesign_0_cycle1_af2pred (protein)
chain: MAREKQIKLYGESLLEIAIESAVAAIKKYEDAYKIIKELSEKRAKKAEEAGDKEMGEKIKKIGKEIAELAEKDKEKALEYAKKL
B13: design_623_6e2e8b1f-5d9a-4413-9869-27a184816b12_1750_dldesign_0_cycle1_af2pred (protein)
chain: DLLEQARIAANSTVALKKTTKEILAKSTPESAEKVAEVAVELAKQAKELGKKAGTKEAKELAKKAEKAAKEAVEAVKKAKA
B14: design_623_6e2e8b1f-5d9a-4413-9869-27a184816b12_1575_dldesign_0_cycle1_af2pred (protein)
chain: NAGQAVADALRAATEAERAAAAVDPALAAQARALLAKAMQAAVAGDDAEAIAYAAEVRALRDEVLARAAA
B15: design_623_6e2e8b1f-5d9a-4413-9869-27a184816b12_1434_dldesign_0_cycle1_af2pred (protein)
chain: DAAAKELRERATALAGRTLLALARDPAEGERTLEEAVKELEALGKESGLEELAKEEAARLRAQYEAFRAVAEA
B16: design_376_bf9d4634-8475-4fdb-a175-1db49a23bdcd_302_dldesign_0_cycle1_af2pred (protein)
chain: GEAEKEKLKKEIYKLYREERKKVAEAIKKGKEEGKEALEKAEKALEEKAKEAAKYPEAAQLALQYKEALKEYYEMASK
B17: design_623_6e2e8b1f-5d9a-4413-9869-27a184816b12_1572_dldesign_0_cycle1_af2pred (protein)
chain: KAEEVVKIVREAAREAKKDPEKAKEYANRALGALLDLAKAGSQEAALVASQGAAKIAKKITSGASAEEIAKALEEAAKKVEEAAKKE
B18: design_376_bf9d4634-8475-4fdb-a175-1db49a23bdcd_214_dldesign_0_cycle1_af2pred (protein)
chain: MELLKEAEKYAKEAKEYAEKALKEPEKAEEYVKKAAEYVAKLYELAAEAYRLDKELGKKAKKLAKEARKEVKEKYKEAKK
B19: design_623_6e2e8b1f-5d9a-4413-9869-27a184816b12_1355_dldesign_0_cycle1_af2pred (protein)
chain: AVAQQALATAQRNLERAKEYAKAGDVKAATAFATTAITLAQAVAATDPALAPQAQAIIDQAQAVIEEAKA
B20: design_376_bf9d4634-8475-4fdb-a175-1db49a23bdcd_502_dldesign_0_cycle1_af2pred (protein)
chain: GKKEKALKELEKLKKEAEELEEEGKKAGPKAYQEAGSMLIKIESALSAAKKGDEEEAEKAAKKAKEAYEKGKEKVTKLIKEEKAKKE
B21: design_623_6e2e8b1f-5d9a-4413-9869-27a184816b12_1758_dldesign_0_cycle1_af2pred (protein)
chain: AEKVKELAKKAEELAKKAEKAAKESLAKAEKYAAKADELAREVNREAQKVATSGEAGEALLKALEAQAKARKALAEAKAKAEA
B22: design_376_bf9d4634-8475-4fdb-a175-1db49a23bdcd_370_dldesign_0_cycle1_af2pred (protein)
chain: SLGKKLSEALRKAVRAARKAVEYMKAGDEENAEKYYKEAKEYAKELPEDVRNFVLNTMEKKIEEAKKEYA
B23: design_623_6e2e8b1f-5d9a-4413-9869-27a184816b12_2491_dldesign_0_cycle1_af2pred (protein)
chain: TAKALAAAVEKAKELAAIVAEVQGDGAFGAAMVNTLANYAAAAGVPQALVDRARAAAKEALASADGAKVALAELKALAAEFKAA
B24: design_376_bf9d4634-8475-4fdb-a175-1db49a23bdcd_232_dldesign_0_cycle1_af2pred (protein)
chain: EKEKLEKIVEEIKKYVEEAKELAKGDISSQSKAVSLLHKAFSLAGKAIGKEAKELEDKMLNAETMEEAVKIGEELYEKFSKIAKA
B25: design_376_bf9d4634-8475-4fdb-a175-1db49a23bdcd_541_dldesign_0_cycle1_af2pred (protein)
chain: EEEAKKLVEKAKEKLKKAKETAKNGTAEEAAKTAKEVFKEAREYGKKLKKKGYDEEYVKKIAEYAHEAAEIYAEESNKV
B26: design_623_6e2e8b1f-5d9a-4413-9869-27a184816b12_1704_dldesign_0_cycle1_af2pred (protein)
chain: MEEALTEAFRAVAEMNRLAEEARKANPEAAEKAEEARREMSRLAIEAARSDAETAAELAKKIKEILEKTKKVVEELA
B27: design_376_bf9d4634-8475-4fdb-a175-1db49a23bdcd_377_dldesign_0_cycle1_af2pred (protein)
chain: GEEVEKLYKELIKAGKEADKALELAVKIGKVDSETLQILGEASIYADNPELAKGLAERDPEKAKERIKETKKAVEEVKKLYKEYK
B28: design_623_6e2e8b1f-5d9a-4413-9869-27a184816b12_1541_dldesign_0_cycle1_af2pred (protein)
chain: DFFEKALKAAKAALKKAEEALEKGKEDLAAAKAAVHQAQAAYVLASGLAVAAEAAGADPKVAKEAKELAEKAKELMEQGKKLAAKLA
B29: design_623_6e2e8b1f-5d9a-4413-9869-27a184816b12_2207_dldesign_0_cycle1_af2pred (protein)
chain: NPKVEELREEVRRLIAELARAGVAGTPEIAATVGAAIEQALKLLGESRETGEESLKEAIKIVKEALKAAA
B30: design_376_bf9d4634-8475-4fdb-a175-1db49a23bdcd_487_dldesign_0_cycle1_af2pred (protein)
chain: DIKEELKKLAEEVKKLAKEVAELSKKDKEEAKVKAEEAEKLAEKALELAVKAIKEDEEAREVAHEAITEAFYALSVADAAK
B31: design_623_6e2e8b1f-5d9a-4413-9869-27a184816b12_2159_dldesign_0_cycle1_af2pred (protein)
chain: AAAAAAKVAEAAAKAMLRTAKAILKESKASGGAKAPDALAAAEVALALADDLERQGGDPKTAEKLKKEAKAVAAEAKKVAA
B32: design_623_6e2e8b1f-5d9a-4413-9869-27a184816b12_1798_dldesign_0_cycle1_af2pred (protein)
chain: AAAEEKTKAYEIALETAKLLTAAAALADELAATNPEAAALAAQARQLNVDLNKTAIAGELTLELAEEYLKKAKEIAARVKALAKAA
B33: design_376_bf9d4634-8475-4fdb-a175-1db49a23bdcd_69_dldesign_0_cycle1_af2pred (protein)
chain: ANKEEVDAAADAISEAFRLAREYVLKEGLDPKEVANKLIQGLDDIEYGLALGEELEKDPASAEAGKALKKAAELLAKI
B34: design_376_bf9d4634-8475-4fdb-a175-1db49a23bdcd_110_dldesign_0_cycle1_af2pred (protein)
chain: VEELVEKVKKETAKKVWESTDLSAEEKEKVADELEALAKELAKISPEAAKAAKKAAAVVKRFAEDEKKAE
B35: design_623_6e2e8b1f-5d9a-4413-9869-27a184816b12_1921_dldesign_0_cycle1_af2pred (protein)
chain: SSVAAFLAAAAQAVKAAAEQGNLAAAAAFLRAAALASDPEAGKKLEALAKAAEAATAEEGKAIAKEGAKLLKELAEEVEAK
B36: design_623_6e2e8b1f-5d9a-4413-9869-27a184816b12_1445_dldesign_0_cycle1_af2pred (protein)
chain: EEAVLERIRALGEEGAALFQAAIKAAVAGDVAAAEALLKAGREKFEEAIALGEATSPRARELAEEVRRRMEAGEKIAQLAIEGAKA
B37: design_623_6e2e8b1f-5d9a-4413-9869-27a184816b12_1410_dldesign_0_cycle1_af2pred (protein)
chain: SEELRERARELREEAERAEREAREAAERGDAERVREQLRRLSRLAAEAARLANQATAAGDEETAAEANEALARAVEAMERAQEWAE
B38: design_376_bf9d4634-8475-4fdb-a175-1db49a23bdcd_604_dldesign_0_cycle1_af2pred (protein)
chain: SVAAITAHAEALARKAVADPANAAAYLSEARDYVLTNGDAEALRAAADVLRALGAKAPGGAAFAAAARILERAAEDIEKA

molecular target: VTCN1, Q7Z7D3
Sequence (Q7Z7D3 whole entry): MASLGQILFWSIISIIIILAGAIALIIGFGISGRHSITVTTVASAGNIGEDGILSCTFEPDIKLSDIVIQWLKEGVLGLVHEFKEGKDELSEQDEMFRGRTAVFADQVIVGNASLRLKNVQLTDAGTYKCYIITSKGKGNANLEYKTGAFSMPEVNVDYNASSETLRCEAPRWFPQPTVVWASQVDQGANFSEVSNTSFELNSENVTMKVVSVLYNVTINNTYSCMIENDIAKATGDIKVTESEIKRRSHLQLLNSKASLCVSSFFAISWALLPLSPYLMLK

Binding in a display sort, inactive:
B1 not found
B5 not found
B6 not found
B9 not found
B12 not found
B16 not found
B18 not found
B20 not found
B22 not found
B24 not found
B25 not found
B27 not found
B30 not found
B33 not found
B34 not found
B38 not found

molecular target: CD276, Q5ZPR3
Sequence (Q5ZPR3 whole entry): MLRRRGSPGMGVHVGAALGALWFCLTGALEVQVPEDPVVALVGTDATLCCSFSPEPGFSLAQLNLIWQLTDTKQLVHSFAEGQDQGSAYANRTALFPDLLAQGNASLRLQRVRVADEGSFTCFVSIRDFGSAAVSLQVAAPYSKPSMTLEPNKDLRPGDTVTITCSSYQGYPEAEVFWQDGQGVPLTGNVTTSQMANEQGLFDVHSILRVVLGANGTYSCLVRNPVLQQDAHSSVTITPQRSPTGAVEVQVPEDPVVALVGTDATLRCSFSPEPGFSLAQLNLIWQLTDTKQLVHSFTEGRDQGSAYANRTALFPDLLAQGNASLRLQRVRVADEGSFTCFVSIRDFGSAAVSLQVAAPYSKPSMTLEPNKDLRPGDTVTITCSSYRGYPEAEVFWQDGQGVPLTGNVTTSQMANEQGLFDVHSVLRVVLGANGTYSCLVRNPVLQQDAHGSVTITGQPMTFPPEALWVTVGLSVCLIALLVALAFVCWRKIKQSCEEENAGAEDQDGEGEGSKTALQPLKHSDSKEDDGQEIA

Binding in a display sort, inactive:
B2 not found
B3 not found
B4 not found
B7 not found
B8 not found
B10 not found
B11 not found
B13 not found
B14 not found
B15 not found
B17 not found
B19 not found
B21 not found
B23 not found
B26 not found
B28 not found
B29 not found
B31 not found
B32 not found
B35 not found
B36 not found
B37 not found
